The source holds several records for some structures; these can differ, active in one and inactive in another. A number with no mark means an inactive call. Where a call stands in place of a potency, no number is given. Activity calls are given as the source filed them. The call rests on the fitted dose curve; in most records, active means well fitted activation curve with a large enough effect in the signal ratio in the repeat runs (not every such curve was filed as active); inconclusive means weak or mixed curves, or effect the other way; inactive means no such curve, though single readings can be large or run the other way; the % refers to the signal ratio.
What follows are compounds tested against Glucocorticoid receptor (Homo sapiens) (UniProt P04150) (assay: qHTS assay to identify small molecule agonists of the glucocorticoid receptor (GR) signaling pathway (AID 720691)). Settings: GR-bla HeLa, beta-lactamase reporter ratio, 18 h; activation: at 62.4 µM (top of the series) unless noted.
Glucocorticoid receptor (Homo sapiens), sequence (P04150 whole entry, looked up): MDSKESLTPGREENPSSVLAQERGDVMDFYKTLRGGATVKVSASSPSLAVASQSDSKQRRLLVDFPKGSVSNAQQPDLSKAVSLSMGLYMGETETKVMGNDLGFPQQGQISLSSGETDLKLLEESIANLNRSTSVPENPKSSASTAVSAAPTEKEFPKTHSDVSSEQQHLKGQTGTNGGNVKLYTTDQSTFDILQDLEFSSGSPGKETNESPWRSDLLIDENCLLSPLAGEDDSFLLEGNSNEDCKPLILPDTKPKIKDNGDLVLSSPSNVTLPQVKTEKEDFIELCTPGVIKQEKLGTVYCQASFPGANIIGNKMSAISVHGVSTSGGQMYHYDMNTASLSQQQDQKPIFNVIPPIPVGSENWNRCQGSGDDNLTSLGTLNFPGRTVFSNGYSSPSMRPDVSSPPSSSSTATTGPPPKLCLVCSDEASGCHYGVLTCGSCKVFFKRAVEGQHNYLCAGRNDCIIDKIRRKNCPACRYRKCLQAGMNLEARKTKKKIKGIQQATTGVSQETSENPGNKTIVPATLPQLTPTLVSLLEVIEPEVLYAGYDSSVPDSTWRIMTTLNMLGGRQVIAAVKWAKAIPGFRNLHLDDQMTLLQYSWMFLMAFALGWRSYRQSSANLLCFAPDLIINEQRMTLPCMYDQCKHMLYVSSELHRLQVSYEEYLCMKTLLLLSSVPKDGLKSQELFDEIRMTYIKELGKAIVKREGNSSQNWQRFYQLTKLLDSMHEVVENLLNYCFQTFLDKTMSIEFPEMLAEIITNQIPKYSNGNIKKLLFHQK
From the text: U.S. Tox21 Program National Center for Advancing Translational Sciences [NCATS] NIH Chemical Genomics Center [NCGC] U.S. Environmental Protection Agency [EPA] National Institutes of Environmental Health Sciences [NIEHS] National Toxicology Program [NTP] U.S. Food and Drug Administration [FDA] Tox21 Assay Overview: The Glucocorticoid receptor (GR) is one of the members of the nuclear receptor family of ligand-dependent transcription factors. GR plays a critical role in carbohydrate, protein and lipid metabolisms and programmed cell death. CellSensor GR-bla HeLa cell line (Invitrogen) contains a beta-lactamase reporter gene under the control of the glucocorticoid response element stably integrated into HeLa cells, a cervical cancer cell line that expresses glucocorticoid receptor. The activation of the reporter gene under culture conditions can be detected by fluorescence intensity. This cell line has been used to screen the Tox21 10K compound library and to identify the compounds that activate the GR signaling.
Tox21 Assay Protocol Summary: The GR-bla HeLa cells were dispensed at 1500 cells/6 ul/well in 1536-well black wall/clear bottom plates using a Multidrop Combi (ThermoFisher Scientific, Waltham, MA) dispenser. After the assay plates were incubated at a 37 C/5% CO2 incubator for 4 hours, 23 nL of compounds dissolved in DMSO, positive controls or DMSO only was transferred to the assay plate by a pintool station (Kalypsys, San Diego, CA). The plates were incubated at 37 C for 18 hours. After 1 uL of LiveBLAzerTM B/G FRET substrate was added using a Flying Reagent Dispenser (Aurora Discovery, San Diego, CA), the plates were incubated at room temperature for 2 hours, and fluorescence intensity was measured by an Envision plate reader (PerkinElmer, Shelton, CT).

Row | SMILES | Potency | activation
1 | NC(=O)NNc1ccccc1 | inactive | –
2 | COCC(=O)O | inactive | –
3 | OCC1CCCO1 (stereo not given) | inactive | –
4 | CCCCOCCOCCOC(=O)CCCCC(=O)OCCOCCOCCCC | inactive | –
5 | C[C@@H](O)[C@H]1C(=O)N2C(C(=O)O)=C(S[C@@H]3CN[C@H](C(=O)N(C)C)C3)[C@H](C)[C@H]12 | – | 0.391%
6 | CCCCC(CC)C(=O)OCCOCCOCCOC(=O)C(CC)CCCC (stereo not given) | inactive | –
7 | C=C1CC[C@H](O)CC1=C/C=C1\CCC[C@]2(C)[C@@H]([C@H](C)/C=C/[C@H](C)C(C)C)CC[C@@H]12 | inactive | –
8 | NCc1cccc(CN)c1 | inactive | –
9 | C=C1C2CCC(C2)C1(C)C (stereo not given) | inactive | –
10 | CC1COc2ccccc2N1C(=O)C(Cl)Cl (stereo not given) | inactive | –
11 | O=C(c1cc(O)c(O)c(O)c1)c1ccc(O)c(O)c1O | inactive | –
12 | COC(=O)Nc1nc2ccc(Sc3ccccc3)cc2[nH]1 | – | 2.86% [inconclusive] [at 29.2 µM] (active)
13 | C[C@@H]1O[C@@H](OC[C@H]2O[C@@H](Oc3c(-c4ccc(O)c(O)c4)oc4cc(O)cc(O)c4c3=O)[C@H](O)[C@@H](O)[C@@H]2O)[C@H](O)[C@H](O)[C@H]1O | inactive | –
14 | Oc1ccc(OCc2ccccc2)cc1 | inactive | –
15 | O=S(=O)(O)CCS | inactive | –
16 | O=S(=O)(O)c1cc(S(=O)(=O)O)c2c(N=Nc3ccccc3)c(O)ccc2c1 | inactive | –
17 | CC(C)(C)C1CCC(O)CC1 (stereo not given) | inactive | –
18 | CC#C[C@]1(O)CC[C@H]2[C@@H]3CCC4=CC(=O)CCC4=C3[C@@H](c3ccc(N(C)C)cc3)C[C@@]21C | inactive | –
19 | NC(=O)/N=N/C(N)=O | inactive | –
20 | O=Nc1ccc(O)cc1 | inactive | –

Row | SMILES | Potency | activation
21 | CCCCCCCCC | inactive | –
22 | O=C(Cl)c1c(Cl)c(Cl)c(C(=O)Cl)c(Cl)c1Cl | inactive | –
23 | CCCCCCCCCCCCOCC1CO1 (stereo not given) | inactive | –
24 | CCc1ccccc1O | inactive | –
25 | O=C1N=C(O)CN1/N=C/c1ccc(-c2ccc([N+](=O)[O-])cc2)o1 | inactive | –
26 | CCCCC(CC)COC(=O)/C=C\C(=O)OCC(CC)CCCC (stereo not given) | inactive | –
27 | CCOC(=O)C1OC1c1ccccc1 (stereo not given) | inactive | –
28 | Cn1c([N+](=O)[O-])cnc1COC(N)=O | inactive | –
29 | ClC1=C(Cl)C(Cl)(Cl)C(Cl)=C1Cl | inactive | –
30 | Cc1cc(Cc2ccc(N)c(C)c2)ccc1N | inactive | –
31 | CS(=O)(=O)c1ccc([C@@H](O)[C@@H](CO)NC(=O)C(Cl)Cl)cc1 | inactive | –
32 | Cc1ccc(N)c(S(=O)(=O)O)c1 | inactive | –
33 | Cc1cc(O)cc(C)c1Cl | – | -1.89%
34 | OCCOCCOCCOCCO | inactive | –
35 | CC(C)(CO)COC(=O)C(C)(C)CO | inactive | –
36 | CCCCCCCCCCCCN | inactive | –
37 | CCCCCCC(C)(C)S | inactive | –
38 | CN(C)c1ccc(C(=N)c2ccc(N(C)C)cc2)cc1 | inactive | –
39 | CCCCOCCO | inactive | –

Same assay, conditions: GR-bla HeLa, beta-lactamase reporter ratio, 18 h; at 62.4 µM (top of the series)

Row | SMILES | activation [%]
40 | COC(=O)Nc1nc2ccc(Sc3ccccc3)cc2[nH]1 | 2.36

— PubChem BioAssay (Tox21)
